An excerpt weighted towards active compounds, which were near 19% of everything screened.
IL1B secr inh = inhibitors of inflammasome signaling (IL-1 beta secretion); THP-1 LPS/ATP IL-1B secretion, AlphaLISA, 16 h; hits give low values; activity change, % at 57.5 µM; 360,000 tested, 4.7% active; AID 743279; in the data active = activity change below about -50%; inconclusive = mostly about -30% to -49%
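THP-1 cells pretreated 1 hr with compounds (up to 57.5 uM final), then stimulated with LPS (250 ng/mL final) plus ATP (1.25 mM final); secreted IL-1B measured by AlphaLISA after 16 hr, decreased signal indicating inhibition.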
HT1080-NT tox = kills 2HG-producing HT-1080-NT fibrosarcoma cells. AID 686970. Potency, µM (highest dose often 46.1 µM), for inactives: top-dose activity, negative = less viability, most hits filed as cytotoxic. HT-1080-NT fibrosarcoma viability, CellTiter-Glo ATP luminescence, 48 h. 360,000 tested, 1.6% active;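 also: NT is the 2HG producing partner of a matched IDH1 knockdown line; potency is read from the fitted curve at half-maximal effect; 0% = DMSO-treated cells and -100% = media-only wells without cells; nearly all actives have a fitted effect of over 55% in size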
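A 48-hour cytotoxicity screen used HT-1080-NT cells plated 2 hours before compound delivery. ATP-based CellTiter-Glo luminescence measured viability, normalized to DMSO and no-cell controls.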
TDP1 cell CPT = DT40-hTDP1 cell growth loss with CPT. chicken DT40 Tdp1-/-;hTDP1 cells + 20 nM CPT, ATP luminescence, 48 h. Potency, µM (series often up to 46.2 µM), for the others: at the top dose activity change, negative = growth inhibition, hits mostly inhibitors. 420,000 tested, 12% active. AID 686979; also: potency is read from the fitted curve at half-maximal effect; nearly all actives have a fitted effect of over 55% in size
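Chicken DT40 Tdp1-/- cells stably complemented with human TDP1 were seeded at 400 cells/well in medium containing 20 nM camptothecin, exposed to pin-transferred compounds, and grown at 37 °C for at least 48 hr. Viability was read as ATP luminescence.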
HT1080 IDH1KD tx = toxicity to HT-1080 IDH1 knockdown cells (counter line); HT-1080 IDH1 knockdown viability, ATP luminescence, 48 h; Potency, µM (series often up to 46.1 µM), for inactives: at the top dose activity, negative = toxicity, most hits filed as cytotoxic; 360,000 tested, 2% active; AID 686971;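 also: potency is read from the fitted curve at half-maximal effect; 0% = DMSO wells and -100% = cell-free medium wells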
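Assay cells: HT-1080 with IDH1 knockdown, 750 per well, RPMI/5% FBS. Exposure: 48 h at 37 °C following 2 h pre-incubation. Read: CellTiter-Glo luminescence; fitted concentration-response, curve class assigned.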
DT40 TDP1 no CPT = qHTS for Inhibitors of human tyrosyl-DNA phosphodiesterase 1 (TDP1): qHTS in cells in absence of CPT; DT40 Tdp1-/- hTDP1 cells, no CPT, ATP luminescence, 48 h; Potency, µM (series often up to 46.2 µM), inactives show top-dose activity change, negative = growth inhibition, most hits filed as inhibitors; 420,000 tested, 15% active; also: potency is read from the fitted curve at half-maximal effect; nearly all actives have a fitted effect of over 55% in size
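Luminescent ATP content (CellTiter-Glo) served as the growth readout. Knockout chicken DT40 cells expressing human TDP1 were exposed to compounds without camptothecin for a minimum 48 hr at 37 °C.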
Starred values were filed as active, the others as inactive; ? = inconclusive; / = no result given. Unless noted, calls follow the shape of the dose curve; as a rule, active = well fitted curve in the direction sought with a large enough effect; inconclusive = small, poorly fitted or top-dose-only effect, or another doubt; inactive = no such curve, though single readings can be large; an effect the other way counts as inactive or inconclusive. Unless noted, % is scaled to controls: 0 for no effect and ±100 for the full control effect.

SMILES	IL1B secr inh	HT1080-NT tox	TDP1 cell CPT	HT1080 IDH1KD tx	DT40 TDP1 no CPT
CCOC(=O)c1nnn2c1nc(SCC(C)=O)c1ccccc12	6.0	-1.2%	0.5%	3.5%	?
Cc1nn(-c2ccccc2)c2[nH]c(=O)c(CNc3ccc4c(c3)OCCO4)cc12	-6.8	-18.7%	-22.8%	-24.2%	-20.9%
O=C(CSc1cccc[n+]1[O-])Nc1ccccc1Oc1ccccc1	-102.2*	8.2µM*	0.92µM*	6.51µM*	1.46µM*
Cc1ccc(S(=O)(=O)Nc2ccccc2CNc2ccccn2)cc1	6.3	-0.4%	-7.0%	-0.5%	?
COc1ccc(CN2CCN(C(=O)CC(C)C)CC2)cc1	14.0	-1.6%	0.2%	-1.9%	-5.2%
CN1C(=O)c2ccccc2Sc2ccc(NC(=O)NC3CC3)cc21	-1.1	-8.0%	?	-2.0%	?
CC(C)CN(C(=O)Cn1c(Cl)nc2c1c(=O)n(C)c(=O)n2C)C1CCS(=O)(=O)C1 (stereo unspecified)	1.6	4.9%	1.0%	2.5%	5.4%
COc1ccc(CNC(=O)C2CCN(c3nnc(-n4c(C)ccc4C)s3)CC2)c(OC)c1	/	/	?	/	16.4µM*
CC1SCC(NC(=O)c2cccc(Cl)c2)CS1 (stereo unspecified)	7.0	7.5%	14.6µM*	1.6%	11.6µM*
CC(C)N(Cc1nc(-c2ccc(Cl)cc2)no1)C(=O)CN(C)S(=O)(=O)c1ccc(Cl)cc1	0.7	-28.3%	-24.4%	?	?
CC1(Cc2cc(Cl)ccc2C(F)(F)F)C(=O)Nc2ccc(S(=O)(=O)NC3CCCCC3)cc21 (stereo unspecified)	-20.8	?	25.9µM*	?	?
C=CC(COCc1ccccc1)N(Cc1ccc(OC)cc1)S(=O)(=O)c1ccccc1Br (stereo unspecified)	24.0	-1.9%	?	-0.2%	?
CN(c1ccc(F)cc1)S(=O)(=O)c1ccc(Cl)c(C(=O)NCC2(N3CCOCC3)CCCCC2)c1	?	0.2%	7.31µM*	-4.6%	7.31µM*
COc1ccc(-c2nc(-c3ccccc3)nc(N3CCN(C)CC3)c2C#N)cc1	-20.6	4.5%	?	0.0%	?
Cn1c(=O)c2c(nc(SCC(=O)c3cccs3)n2Cc2ccc(F)cc2)n(C)c1=O	9.2	5.0%	20.6µM*	0.2%	11.6µM*
COc1ccc(/C=C/C(=O)c2cc(F)ccc2OC(=O)c2ccccc2)cc1OC	?	?	0.411µM*	1.64µM*	0.411µM*
COc1ccc(C2C=C(c3ccc(C)c(C)c3)Nc3ncnn32)c(OC)c1OC (stereo unspecified)	-14.1	?	8.2µM*	?	5.17µM*
Cc1ccc(Cn2nnc3sc4c(c3c2=O)CCC(C)C4)cc1 (stereo unspecified)	/	/	-27.7%	/	?
Cc1ccccc1CCNC(=O)c1ccc2c(c1)c(C)c(C)n2Cc1ccccc1	/	/	18.4µM*	/	?
COc1ccc(C2C3=C(CC(C)(C)CC3=O)Oc3ncn4nc(-c5ccccc5)nc4c32)cc1 (stereo unspecified)	-7.7	-4.8%	-5.8%	16.3%	4.9%
CC1CN(C(=O)Nc2ccc(C(=O)NCc3ccccc3F)cc2)c2ccccc2S1 (stereo unspecified)	/	/	23.1µM*	/	14.6µM*
Cc1cc(C(C)(C)C)cc(C)c1C[n+]1ccc2ccccc2c1	-51.6*	?	0.411µM*	?	0.231µM*
CC(=O)CCS(=O)(=O)c1ccc(Oc2ccc(S(=O)(=O)CCC(C)=O)cc2)cc1	-74.9*	?	3.66µM*	?	8.2µM*
O=C(Nc1cc(Sc2ccccn2)cc([N+](=O)[O-])c1)c1ccc([N+](=O)[O-])cc1	-75.7*	?	?	?	2.06µM*
CCN(CC)S(=O)(=O)c1cccc(C(=O)Nc2ccccc2C(=O)Nc2ccc(Cl)cc2)c1	/	/	?	/	18.4µM*

Screens as filed in PubChem.
